Values joined by “and” are separate entries in the source; they are usually repeats but may differ in a detail not shown here. Equal values may be shown once. Records with an inconclusive call do not appear. Where a structure was tested more than once in an assay, its records may differ in their call. Active and inactive are the calls of the source. Unless noted, the call rests on the fitted dose curve; in most records, active means well fitted curve in the direction sought with a large enough effect in the repeat runs; inconclusive means weak or mixed curves; inactive means no such curve, though single readings can be large; an effect the other way counts as inactive or inconclusive.

The values below come from PubChem BioAssay (Tox21).

Experiment [1] is described as follows: qHTS assay to identify small molecule that activate the aryl hydrocarbon receptor (AhR) signaling pathway - cell viability counter screen (AID 743086). Further: nearly all actives have a fitted effect of over 45% in size. Further: potency means the concentration at half of the fitted maximal effect. The method, boiled down: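 Cytotoxicity counter screen: CellTiter-Fluor signal (30 min, 37 C) in 4000 HepG2 cells/well carrying the DRE-luciferase reporter, following 24 h compound exposure at 37 C.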
On the technique in general: In qHTS, concentration-response curves come from the screen itself.

Experiment [2] has as its target Peroxisome proliferator-activated receptor gamma (Homo sapiens) (UniProt P37231). Description: qHTS assay to identify small molecule antagonists of the peroxisome proliferator-activated receptor gamma (PPARg) signaling pathway (AID 743191; calls by dose curve; further: nearly all actives have a fitted effect of over 30% in size; further: potency means the concentration at half of the fitted maximal effect). The method, boiled down:
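Beta-lactamase reporter under UAS control in HEK293H PPARg-bla cells; compound treatment 17 h at 37C. Read-out: fluorescence intensity after 1 h room-temperature incubation with LiveBLAzer B/G FRET substrate.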

A short description of experiment [3]: qHTS assay to identify small molecule antagonists of the peroxisome proliferator-activated receptor gamma (PPARg) signaling pathway - cell viability counter screen (AID 743194). Further: nearly all actives have a fitted effect of over 55% in size. Further: potency means the concentration at half of the fitted maximal effect. The method, boiled down: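 Viability was measured as CellTiter-Glo luminescence in GeneBLAzer PPARg UAS-bla HEK293H cells. These cells had been exposed 17 h at 37 C to compounds together with rosiglitazone at 50 nM final, with the beta-lactamase readout taken in the same wells.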

A short description of experiment [4]: qHTS assay for small molecule agonists of the antioxidant response element (ARE) signaling pathway - cell viability counter screen (AID 743203; calls by dose curve; further: nearly all actives have a fitted effect of over 55% in size). The essentials:
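Parallel cytotoxicity read-out for the ARE-bla screen: HepG2 reporter cells, 16 hrs with compounds, then CellTiter-Glo luminescence.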

Experiment [5] is described as follows: qHTS assay for small molecule activators of the heat shock response signaling pathway - cell viability counter screen (AID 743209). Further: nearly all actives have a fitted effect of over 50% in size. Further: potency means the concentration at half of the fitted maximal effect. The essentials:
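To flag cytotoxic compounds, HSE-bla HeLa cells plated at 1500 cells/well were dosed for 5 h at 37 C, followed by the reporter FRET read and then CellTiter-Glo, with luminescence recorded 30 min after reagent addition.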

A short description of experiment [6]: qHTS assay for small molecule activators of the heat shock response signaling pathway (AID 743210; active means well fitted activation curve with a large enough effect in the signal ratio in the repeat runs, with a control signal flat, not every such curve was filed as active; the % refers to the signal ratio; further: series mostly up to about 63 µM). The method, boiled down:
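Compound exposure lasted 5 h at 37 C in HeLa cells carrying a heat-shock-element-driven beta-lactamase reporter. Read-out: fluorescence intensity after 2.5 h room-temperature loading with LiveBLAzer B/G FRET substrate.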

Experiment [7] in a line: qHTS assay to identify small molecule agonists of the peroxisome proliferator-activated receptor delta (PPARd) signaling pathway - cell viability counter screen (AID 743211). Further: nearly all actives have a fitted effect of over 55% in size. The method, boiled down: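 Read-out: CellTiter-Glo luminescence, 30 min RT, measured in the same wells as the beta-lactamase reporter. Cells: GeneBLAzer PPAR delta UAS-bla HEK293H, 3000 cells/well, compound exposure 17 h at 37C.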

For experiment [8], the target named is Peroxisome proliferator-activated receptor delta (Homo sapiens) (UniProt Q03181). Put plainly: qHTS assay to identify small molecule agonists of the peroxisome proliferator-activated receptor delta (PPARd) signaling pathway (AID 743212; calls by dose curve). The essentials:
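Beta-lactamase reporter readout: a ratiometric FRET signal from the LiveBLAzer substrate after 2 h at room temperature. Compound exposure at 37 °C in PPARδ-bla HEK293H cells driven by an upstream activator sequence.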

The nature of experiment [9]: qHTS assay to identify small molecule antagonists of the peroxisome proliferator-activated receptor delta (PPARd) signaling pathway - cell viability counter screen (AID 743213). Further: nearly all actives have a fitted effect of over 50% in size. The essentials: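 PPARd-bla HEK293H cells (3000/well) got compound plus 300 nM L165041 agonist for 17 h at 37 C. Viability in the same wells came from CellTiter-Glo luminescence after 30 min at room temperature.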

Experiment [10] has as its target Bile acid receptor (Homo sapiens) (UniProt Q96RI1). Put plainly: qHTS assay to identify small molecule antagonists of the farnesoid-X-receptor (FXR) signaling pathway (AID 743217; active means well fitted inhibition curve with a large enough effect in the signal ratio in the repeat runs, not every such curve was filed as active; the % refers to the signal ratio; further: potency means the concentration at half of the fitted maximal effect). The essentials:
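Quantitative HTS, beta-lactamase reporter format: FXR-UAS-bla HEK 293T cells co-treated 16 h at 37 °C with compounds and 50 uM final chenodeoxycholic acid, then read by B/G FRET fluorescence.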

The target is the same in experiment [11]. Put plainly: qHTS assay to identify small molecule agonists of the farnesoid-X-receptor (FXR) signaling pathway (AID 743220; active means well fitted activation curve with a large enough effect in the signal ratio in the repeat runs, not every such curve was filed as active; the % refers to the signal ratio). The essentials:
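FXR-UAS-bla HEK 293T cells carrying a UAS-driven beta-lactamase reporter were plated for 5 h at 37C/5% CO2, then exposed to DMSO-dissolved Tox21 10K compounds for 16 h at 37C. A LiveBLAzer B/G FRET substrate was loaded for 2 h at room temperature before fluorescence reading.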

The nature of experiment [12]: qHTS assay to identify small molecule antagonists of the farnesoid-X-receptor (FXR) signaling pathway - cell viability counter screen (AID 743221; active means well fitted cell-killing curve with a large enough effect in the repeat runs, not every such curve was filed as active; further: nearly all actives have a fitted effect of over 50% in size). The method, boiled down: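 HEK 293T FXR-bla cells, 5 h pre-incubation; compound + CDCA 50 uM final, 16 h, 37 C; beta-lactamase FRET read first, then CellTiter-Glo luminescence, 30 min RT.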
Experiment [13] is described as follows: qHTS assay to identify small molecule agonists of the vitamin D receptor (VDR) signaling pathway - cell viability counter screen (AID 743224). Further: nearly all actives have a fitted effect of over 50% in size. Further: potency means the concentration at half of the fitted maximal effect. The essentials:
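Counter screen for cytotoxicity: VDR-bla cells at 2,000 cells/well, 16 h compound exposure, then CellTiter-Glo luminescence after the beta-lactamase measurement.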

Experiment [14] addresses Peroxisome proliferator-activated receptor delta (Homo sapiens) (UniProt Q03181). Description: qHTS assay to identify small molecule antagonists of the peroxisome proliferator-activated receptor delta (PPARd) signaling pathway (AID 743215; active means well fitted inhibition curve with a large enough effect in the signal ratio in the repeat runs, not every such curve was filed as active; the % refers to the signal ratio;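 further: cells stimulated with agonist L165041 at 300 nM final during compound exposure; series mostly up to about 62 µM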). The method, boiled down: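 Screen format: qHTS, antagonist mode. HEK293H PPARd-bla cells received compound and 300 nM L165041 (final), 17 h, 37 C. Beta-lactamase detected via FRET substrate fluorescence, 2 h, room temperature.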

A short description of experiment [15]: qHTS assay to identify small molecule agonists of the farnesoid-X-receptor (FXR) signaling pathway - cell viability counter screen (AID 743218). Further: nearly all actives have a fitted effect of over 45% in size. The essentials:
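Same-well cytotoxicity check on FXR-UAS-bla HEK 293T cells: 5 h attachment, 16 h compound at 37 C, CellTiter-Glo luminescence read at room temperature after 30 min.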

Experiment [16] addresses Peroxisome proliferator-activated receptor gamma (Homo sapiens) (UniProt P37231). Put plainly: qHTS assay to identify small molecule agonists of the peroxisome proliferator-activated receptor gamma (PPARg) signaling pathway (AID 743094; active means well fitted activation curve with a large enough effect in the signal ratio in the repeat runs, not every such curve was filed as active; the % refers to the signal ratio). The method, boiled down: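 Fluorescence-based beta-lactamase readout in HEK293H PPARg UAS-bla cells after 17 h compound exposure (37C) and 1 h B/G FRET substrate incubation at room temperature.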

The target of experiment [17] is Vitamin D3 receptor (Homo sapiens) (UniProt P11473). Put plainly: qHTS assay to identify small molecule agonists of the vitamin D receptor (VDR) signaling pathway (AID 743222; calls by dose curve). The method, boiled down:
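Using LiveBLAzer B/G FRET detection, agonism was scored in VDR-bla cells exposed overnight (16 h, 37C) to DMSO-dissolved compounds; substrate incubation was 2 h at room temperature.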

For experiment [18] the target is unchanged. Description: qHTS assay to identify small molecule antagonists of the vitamin D receptor (VDR) signaling pathway (AID 743223; active means well fitted inhibition curve with a large enough effect in the signal ratio in the repeat runs, not every such curve was filed as active; the % refers to the signal ratio). The method, boiled down:
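Beta-lactamase reporter read-out: FRET substrate fluorescence after 2 h at room temperature, following 16 h exposure of VDR-bla cells to test compound plus 3 nM (final) 1alpha,25-dihydroxyvitamin D3 agonist at 37C.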

Experiment [19] in a line: qHTS assay for small molecule agonists of the antioxidant response element (ARE) signaling pathway (AID 743202; active means well fitted activation curve with a large enough effect in the signal ratio in the repeat runs, not every such curve was filed as active; the % refers to the signal ratio; further: potency means the concentration at half of the fitted maximal effect). The essentials:
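After 16 hours of compound treatment at 37 C, HepG2 cells with a stably integrated ARE-driven beta-lactamase reporter were loaded 2 hours at room temperature with LiveBLAzer B/G FRET substrate and fluorescence intensity measured.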

Vitamin D3 receptor (Homo sapiens), sequence (P11473 whole entry, looked up): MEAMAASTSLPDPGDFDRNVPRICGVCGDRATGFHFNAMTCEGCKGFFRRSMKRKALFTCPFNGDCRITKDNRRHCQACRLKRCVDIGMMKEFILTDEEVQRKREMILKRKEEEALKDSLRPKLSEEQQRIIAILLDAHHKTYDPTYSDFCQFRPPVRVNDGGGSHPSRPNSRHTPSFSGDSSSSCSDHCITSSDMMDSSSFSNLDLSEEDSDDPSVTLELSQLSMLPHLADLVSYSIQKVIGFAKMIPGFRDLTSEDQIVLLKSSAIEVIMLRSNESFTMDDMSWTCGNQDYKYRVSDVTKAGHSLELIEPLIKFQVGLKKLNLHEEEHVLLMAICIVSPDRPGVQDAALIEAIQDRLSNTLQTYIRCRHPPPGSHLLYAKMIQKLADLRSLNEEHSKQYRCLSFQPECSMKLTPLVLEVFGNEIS
Peroxisome proliferator-activated receptor gamma (Homo sapiens), sequence (P37231 whole entry, looked up): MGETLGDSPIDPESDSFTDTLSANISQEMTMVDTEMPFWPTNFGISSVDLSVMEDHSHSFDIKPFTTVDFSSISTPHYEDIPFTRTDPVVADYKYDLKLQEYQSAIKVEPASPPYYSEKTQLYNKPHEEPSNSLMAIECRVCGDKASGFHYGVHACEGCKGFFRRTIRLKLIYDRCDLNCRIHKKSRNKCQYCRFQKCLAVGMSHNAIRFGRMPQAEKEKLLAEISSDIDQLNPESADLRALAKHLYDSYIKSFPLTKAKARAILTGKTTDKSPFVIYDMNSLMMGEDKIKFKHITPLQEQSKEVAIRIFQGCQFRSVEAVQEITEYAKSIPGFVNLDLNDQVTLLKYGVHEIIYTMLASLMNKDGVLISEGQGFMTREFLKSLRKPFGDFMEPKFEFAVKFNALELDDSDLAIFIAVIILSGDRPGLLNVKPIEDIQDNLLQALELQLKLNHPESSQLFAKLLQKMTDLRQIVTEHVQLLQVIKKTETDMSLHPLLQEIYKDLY
Bile acid receptor (Homo sapiens), sequence (Q96RI1 whole entry, looked up): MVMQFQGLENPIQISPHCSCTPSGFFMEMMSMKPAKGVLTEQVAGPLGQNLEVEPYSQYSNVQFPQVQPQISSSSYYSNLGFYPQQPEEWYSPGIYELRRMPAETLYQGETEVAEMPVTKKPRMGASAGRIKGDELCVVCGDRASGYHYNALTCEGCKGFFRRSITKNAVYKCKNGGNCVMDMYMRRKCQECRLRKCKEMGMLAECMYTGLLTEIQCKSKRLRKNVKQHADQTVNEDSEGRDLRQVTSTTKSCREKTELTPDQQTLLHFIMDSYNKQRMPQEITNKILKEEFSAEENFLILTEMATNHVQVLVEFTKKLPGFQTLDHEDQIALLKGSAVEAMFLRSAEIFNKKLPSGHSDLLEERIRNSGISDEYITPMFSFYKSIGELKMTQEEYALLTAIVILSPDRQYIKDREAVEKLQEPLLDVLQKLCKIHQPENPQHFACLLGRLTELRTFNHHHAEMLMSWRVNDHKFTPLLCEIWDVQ
Peroxisome proliferator-activated receptor delta (Homo sapiens), sequence (Q03181 whole entry, looked up): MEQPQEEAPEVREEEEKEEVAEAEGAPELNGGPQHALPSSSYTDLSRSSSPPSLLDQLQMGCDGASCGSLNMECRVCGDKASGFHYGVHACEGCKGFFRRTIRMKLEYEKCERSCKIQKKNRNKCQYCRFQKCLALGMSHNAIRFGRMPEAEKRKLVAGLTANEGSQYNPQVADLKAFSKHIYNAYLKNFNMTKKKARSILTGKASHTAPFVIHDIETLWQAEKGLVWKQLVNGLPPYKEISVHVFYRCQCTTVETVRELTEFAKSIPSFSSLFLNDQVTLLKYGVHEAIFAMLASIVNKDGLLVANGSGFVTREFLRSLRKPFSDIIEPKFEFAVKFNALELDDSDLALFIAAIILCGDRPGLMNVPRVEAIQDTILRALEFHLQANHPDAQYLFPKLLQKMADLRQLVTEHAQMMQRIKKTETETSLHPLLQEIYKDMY

Take `O=C(/C=C/C=C/c1ccc2c(c1)OCO2)N1CCCCC1`: the Potency entry in [1], in [3], in experiment [4], in experiment [5], in [6] and in experiment [7] was “inactive” each time. In addition, the Potency entry in experiment [9], in [12] and in [13] was “inactive” throughout. The Potency in [2] is 43.7 µM (active); in experiment [10], “inactive and 54.9 µM (active)”. The compound was called inactive in experiment [8] and in [11].

With `COc1cc([C@@H]2c3cc4c(cc3[C@H](O)[C@H]3COC(=O)[C@H]23)OCO4)cc(OC)c1OC`, the Potency result in experiment [1], in [2], in experiment [3], in experiment [4], in experiment [5] and in [6] was “inactive” each time. In addition, the Potency result in experiment [7], in [14], in [15], in experiment [12] and in experiment [13] was “inactive” throughout.

Take `Oc1ccc(O)cc1`: the Potency entry in experiment [1], in experiment [3], in [4], in experiment [5], in experiment [6] and in experiment [7] was “inactive” each time. For the same compound, the Potency result in experiment [9], in [14], in experiment [12] and in experiment [13] was “inactive” in each case. Moreover, in [8], the compound was called inactive.

Turning to `COC(=O)CCC(=O)OC`, the Potency result in experiment [1], in experiment [16], in [2], in experiment [3], in experiment [4] and in experiment [5] was “inactive” throughout. For the same compound, the Potency entry in [7], in [9], in [14], in experiment [10], in experiment [12] and in experiment [13] was “inactive” each time. Also, the result in [8], in experiment [11], in [17] and in experiment [18] was inactive.

Take `CCCCC/C=C/C=C/C=O`: the Potency entry in [1], in experiment [4], in [5], in experiment [7], in experiment [9] and in experiment [14] was “inactive” each time. The Potency result in experiment [10], in [15] and in [12] was “inactive” each time. In addition, the Potency in [3] was 38.6 µM (active) and 38.9 µM (active); in experiment [13], “inactive and 49 µM (active)”. Further, the result in experiment [8] and in [11] was inactive.

In the case of `CC(=O)Oc1ccccc1C(=O)Nc1ncc([N+](=O)[O-])s1`, the Potency entry was “inactive and 17.6 µM (active)” in experiment [1]; 1.58 µM (active) and 5.31 µM (active) in [3]; 1.19 µM (active) in experiment [5]; 12.6 µM (active) in experiment [13]. Also, the Potency entry in experiment [16], in experiment [6], in experiment [7] and in experiment [10] was “inactive” throughout. Besides, the result in [8] was inactive.

As to `CC(C)(C)NC(=O)[C@H]1CC[C@H]2[C@@H]3CC[C@H]4NC(=O)C=C[C@]4(C)[C@H]3CC[C@]12C`, the Potency entry in [1], in experiment [16], in [3], in experiment [4], in experiment [5] and in experiment [6] was “inactive” in each case. For the same compound, the Potency result in experiment [7], in [9], in experiment [14], in [15], in experiment [12] and in experiment [13] was “inactive” in each case. Besides, in experiment [19], the Potency is 53.9 µM (active). Also, the result in experiment [8], in experiment [11] and in [17] was inactive.
